# According to PubChem BioAssay AID1159580 (chemical genetic matrix, 2015):
# Hit rate of the full screen: of about 5,500 compounds, about 2,000 (36%) were called active. About 18% were inconclusive and are not listed. This is one part of the list. A number with no mark means an inactive call. No stated cut-off is given here; in the data, active means normalized growth mostly below about 0.91 (no sharp cut-off); inconclusive means no clear call, values can overlap the other calls; inactive means mostly above about 0.92.
# Assay: chemical genetic growth profiling, strain panel (AID 1159580);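 further: tested at 20 µM; growth read once vehicle control cultures reached saturation at 30 °C; 1 = growth at the plate median or of vehicle wells; lower values mean less growth of the strain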
# Details: growth OD
smiles,measurement,setting,value
CC(=O)O[C@@H]1C=C[C@@]2(C)C(C[C@@H](OC(C)=O)[C@@]3(C)C4=CC(=O)O[C@@H](c5ccoc5)[C@]4(C)CCC23)C1(C)C (some centres not stated),normalized growth,"S. cerevisiae deletion strains, locus YJR066W, strain TOR1, active compounds read low",0.928
same,normalized growth,"S. cerevisiae deletion strains, locus YJR075W, strain HOC1, active compounds read low",1.03
same,normalized growth,"S. cerevisiae deletion strains, locus YKL009W, strain mrt4, active compounds read low",0.364 (active)
same,normalized growth,"S. cerevisiae deletion strains, locus YKL068W, active compounds read low",0.0545 (active)
same,normalized growth,"S. cerevisiae deletion strains, locus YKL085W, strain MDH1 (second series), active compounds read low",0.0525 (active)
same,normalized growth,"S. cerevisiae deletion strains, locus YKL085W, strain MDH1, active compounds read low",0.0525 (active)
same,normalized growth,"S. cerevisiae deletion strains, locus YKL160W, strain elf1, active compounds read low",0.988
same,normalized growth,"S. cerevisiae deletion strains, locus YKL190W, strain CNB1, active compounds read low",1.01
same,normalized growth,"S. cerevisiae deletion strains, locus YKR001C, strain vps1, active compounds read low",0.0622 (active)
same,normalized growth,"S. cerevisiae deletion strains, locus YKR026C, strain gcn3, active compounds read low",1.01
same,normalized growth,"S. cerevisiae deletion strains, locus YKR091W, strain srl3, active compounds read low",0.982
same,normalized growth,"S. cerevisiae deletion strains, locus YLL001W, strain dnm1, active compounds read low",1.02
same,normalized growth,"S. cerevisiae deletion strains, locus YLL026W, active compounds read low",1.01
same,normalized growth,"S. cerevisiae deletion strains, locus YLL041C, strain sdh2, active compounds read low",0.999
same,normalized growth,"S. cerevisiae deletion strains, locus YLR027C, strain aat2, active compounds read low",1
same,normalized growth,"S. cerevisiae deletion strains, locus YLR039C, strain RIC1, active compounds read low",0.982
same,normalized growth,"S. cerevisiae deletion strains, locus YLR058C, strain SHM2, active compounds read low",1.01
same,normalized growth,"S. cerevisiae deletion strains, locus YLR102C, strain apc9, active compounds read low",0.0602 (active)
same,normalized growth,"S. cerevisiae deletion strains, locus YLR113W, strain HOG1, active compounds read low",1.01
same,normalized growth,"S. cerevisiae deletion strains, locus YLR221C, strain rsa3, active compounds read low",1.05
same,normalized growth,"S. cerevisiae deletion strains, locus YLR258W, strain gsy2, active compounds read low",0.999
same,normalized growth,"S. cerevisiae deletion strains, locus YLR262C, strain YPT6 (second series), active compounds read low",0.96
same,normalized growth,"S. cerevisiae deletion strains, locus YLR262C, strain YPT6, active compounds read low",0.986
same,normalized growth,"S. cerevisiae deletion strains, locus YLR268W, strain sec22, active compounds read low",0.0676 (active)
same,normalized growth,"S. cerevisiae deletion strains, locus YLR320W, strain mms22, active compounds read low",1.02
same,normalized growth,"S. cerevisiae deletion strains, locus YLR330W, strain CHS5, active compounds read low",1.01
same,normalized growth,"S. cerevisiae deletion strains, locus YLR342W, strain FKS1 (second series), active compounds read low",1.03
same,normalized growth,"S. cerevisiae deletion strains, locus YLR342W, strain FKS1, active compounds read low",0.994
same,normalized growth,"S. cerevisiae deletion strains, locus YLR357W, strain rsc2, active compounds read low",1.03
same,normalized growth,"S. cerevisiae deletion strains, locus YLR370C, strain arc18, active compounds read low",0.983
same,normalized growth,"S. cerevisiae deletion strains, locus YLR371W, strain rom2, active compounds read low",0.0619 (active)
same,normalized growth,"S. cerevisiae deletion strains, locus YLR384C, strain iki3, active compounds read low",0.983
same,normalized growth,"S. cerevisiae deletion strains, locus YLR418C, strain cdc73, active compounds read low",0.0929 (active)
same,normalized growth,"S. cerevisiae deletion strains, locus YML016C, strain PPZ1, active compounds read low",1.02
same,normalized growth,"S. cerevisiae deletion strains, locus YML032C, strain rad52, active compounds read low",0.15 (active)
same,normalized growth,"S. cerevisiae deletion strains, locus YML120C, strain ndi1, active compounds read low",0.994
same,normalized growth,"S. cerevisiae deletion strains, locus YML124C, strain tub3, active compounds read low",0.0589 (active)
same,normalized growth,"S. cerevisiae deletion strains, locus YMR058W, strain fet3, active compounds read low",0.984
same,normalized growth,"S. cerevisiae deletion strains, locus YMR078C, strain ctf18, active compounds read low",0.072 (active)
same,normalized growth,"S. cerevisiae deletion strains, locus YMR125W, strain sto1, active compounds read low",0.997
same,normalized growth,"S. cerevisiae deletion strains, locus YMR129W, active compounds read low",0.999
same,normalized growth,"S. cerevisiae deletion strains, locus YMR205C, strain PFK2, active compounds read low",1
same,normalized growth,"S. cerevisiae deletion strains, locus YMR223W, strain ubp8, active compounds read low",0.0665 (active)
same,normalized growth,"S. cerevisiae deletion strains, locus YMR231W, strain pep5, active compounds read low",0.991
same,normalized growth,"S. cerevisiae deletion strains, locus YMR263W, strain SAP30, active compounds read low",1
same,normalized growth,"S. cerevisiae deletion strains, locus YMR307W, strain GAS1, active compounds read low",1.06
same,normalized growth,"S. cerevisiae deletion strains, locus YNL067W, strain RPL9B, active compounds read low",1
same,normalized growth,"S. cerevisiae deletion strains, locus YNL071W, strain lat1, active compounds read low",0.992
same,normalized growth,"S. cerevisiae deletion strains, locus YNL128W, strain TEP1, active compounds read low",1
same,normalized growth,"S. cerevisiae deletion strains, locus YNL153C, strain GIM3, active compounds read low",0.998
same,normalized growth,"S. cerevisiae deletion strains, locus YNL183C, strain NPR1, active compounds read low",0.956
same,normalized growth,"S. cerevisiae deletion strains, locus YNL209W, strain ssb2, active compounds read low",0.985
same,normalized growth,"S. cerevisiae deletion strains, locus YNL233W, strain BNI4, active compounds read low",1
same,normalized growth,"S. cerevisiae deletion strains, locus YNL248C, strain rpa49, active compounds read low",0.961
same,normalized growth,"S. cerevisiae deletion strains, locus YNL250W, strain rad50, active compounds read low",0.065 (active)
same,normalized growth,"S. cerevisiae deletion strains, locus YNL271C, strain bni1, active compounds read low",0.0603 (active)
same,normalized growth,"S. cerevisiae deletion strains, locus YNL298W, strain CLA4, active compounds read low",0.0602 (active)
same,normalized growth,"S. cerevisiae deletion strains, locus YNL307C, strain MCK1, active compounds read low",0.069 (active)
same,normalized growth,"S. cerevisiae deletion strains, locus YNL322C, strain KRE1 (second series), active compounds read low",0.985
same,normalized growth,"S. cerevisiae deletion strains, locus YNL322C, strain KRE1, active compounds read low",1.02
same,normalized growth,"S. cerevisiae deletion strains, locus YNR049C, strain mso1, active compounds read low",0.975
same,normalized growth,"S. cerevisiae deletion strains, locus YNR052C, strain pop2, active compounds read low",0.112 (active)
same,normalized growth,"S. cerevisiae deletion strains, locus YOL006C, strain TOP1, active compounds read low",0.901
same,normalized growth,"S. cerevisiae deletion strains, locus YOL147C, strain pex11, active compounds read low",0.0888 (active)
same,normalized growth,"S. cerevisiae deletion strains, locus YOR001W, strain rrp6, active compounds read low",1.01
same,normalized growth,"S. cerevisiae deletion strains, locus YOR061W, strain CKA2, active compounds read low",1.01
same,normalized growth,"S. cerevisiae deletion strains, locus YOR069W, strain VPS5, active compounds read low",1.01
same,normalized growth,"S. cerevisiae deletion strains, locus YOR070C, strain gyp1, active compounds read low",0.991
same,normalized growth,"S. cerevisiae deletion strains, locus YOR080W, strain dia2, active compounds read low",0.984
same,normalized growth,"S. cerevisiae deletion strains, locus YOR083W, strain WHI5, active compounds read low",1
same,normalized growth,"S. cerevisiae deletion strains, locus YOR106W, strain vam3, active compounds read low",0.997
same,normalized growth,"S. cerevisiae deletion strains, locus YOR136W, strain idh2, active compounds read low",0.0732 (active)
same,normalized growth,"S. cerevisiae deletion strains, locus YOR144C, strain elg1, active compounds read low",0.131 (active)
same,normalized growth,"S. cerevisiae deletion strains, locus YOR184W, strain ser1, active compounds read low",0.0712 (active)
same,normalized growth,"S. cerevisiae deletion strains, locus YOR231W, strain MKK1, active compounds read low",0.985
same,normalized growth,"S. cerevisiae deletion strains, locus YOR265W, strain rbl2, active compounds read low",0.985
same,normalized growth,"S. cerevisiae deletion strains, locus YOR270C, strain vph1, active compounds read low",0.885
same,normalized growth,"S. cerevisiae deletion strains, locus YOR290C, strain snf2, active compounds read low",0.956
same,normalized growth,"S. cerevisiae deletion strains, locus YOR316C, strain cot1, active compounds read low",0.0594 (active)
same,normalized growth,"S. cerevisiae deletion strains, locus YPL051W, strain arl3, active compounds read low",0.996
same,normalized growth,"S. cerevisiae deletion strains, locus YPL055C, strain LGE1, active compounds read low",0.968
same,normalized growth,"S. cerevisiae deletion strains, locus YPL078C, strain atp4, active compounds read low",0.982
same,normalized growth,"S. cerevisiae deletion strains, locus YPL106C, strain sse1, active compounds read low",0.975
same,normalized growth,"S. cerevisiae deletion strains, locus YPL240C, strain hsp82, active compounds read low",0.993
same,normalized growth,"S. cerevisiae deletion strains, locus YPL241C, strain CIN2, active compounds read low",1.01
same,normalized growth,"S. cerevisiae deletion strains, locus YPL256C, strain CLN2, active compounds read low",0.948
same,normalized growth,"S. cerevisiae deletion strains, locus YPR119W, strain clb2, active compounds read low",0.0629 (active)
same,normalized growth,"S. cerevisiae deletion strains, locus YPR141C, strain kar3, active compounds read low",0.0773 (active)
same,normalized growth,"S. cerevisiae deletion strains, locus YPR163C, strain tif3, active compounds read low",0.0691 (active)
same,normalized growth,"S. cerevisiae deletion strains, locus YPR167C, strain met16, active compounds read low",0.0608 (active)
same,normalized growth,"S. cerevisiae deletion strains, strain wtn01, active compounds read low",0.0601 (active)
same,normalized growth,"S. cerevisiae strains, strain wild type, active compounds read low",1.02
